Article PMC5540273 (PLoS ONE, 2017)

What was measured:
Details in all cases: concentration: 1 μM, replicates: in singlicate; n = 1
[1] = test system: TNNI3K
[2] = test system: T1, TRKA
T1 construct: gene NTRK1

[3] = test system: TRKB
[4] = test system: T2, TRKC
T2 construct: gene NTRK3

[5] = test system: TRPM6
[6] = test system: TSSK1B
[7] = test system: TSSK3
[8] = test system: TTK
[9] = test system: TXK
[10] = test system: TYK2(JH1domain-catalytic)
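Further: KINOMEscan kinase panel screen.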

Row | SMILES | %Inh [1] | %Inh [2] | %Inh [3] | %Inh [4] | %Inh [5] | %Inh [6] | %Inh [7] | %Inh [8] | %Inh [9] | %Inh [10]
1 | CN(c1ccc(NC(=O)N2CCN(CCCN3CCOCC3)CC2)cc1)c1ccnc(Nc2ccc(CS(C)(=O)=O)cc2)n1.Cl [GW830899] | 5% | 0% | 0% | 0% | 0% | 3% | 0% | 26% | 38% | 31%
2 | CN(C)CCOc1ccc(-c2cc(-c3ccc(Cl)c(O)c3)c(-c3ccncc3)[nH]2)cc1.Cl.Cl [SB-684387] | 60% | 9% | 21% | 36% | 36% | 0% | 15% | 0% | 56% | 8%
3 | CCn1c(-c2nonc2N)nc2c(-c3ccccc3)ncc(OCCCN)c21.O=C(O)C(F)(F)F.O=C(O)C(F)(F)F [GSK260205] | 16% | 0% | 23% | 26% | 19% | 11% | 24% | 0% | 0% | 88%
4 | O=C(Nc1n[nH]c2nc(-c3ccccc3O)ccc12)C1CC1 [SB-711880] | 0% | 49% | 17% | 16% | 0% | 0% | 0% | 18% | 0% | 0%
5 | Fc1cc(Cl)ccc1Nc1ccnc2cc(-c3ccc(CN4CCSCC4)o3)ccc12 [GW560106] | 10% | 72% | 28% | 0% | 3% | 0% | 14% | 13% | 82% | 19%
6 | Nc1ncc(-c2ccc3nccc(-c4ccncc4)c3c2)cc1S(=O)(=O)N1CCCCC1 [GSK1693850] | 1% | 99% | 0% | 0% | 0% | 0% | 7% | 21% | 0% | 4%
7 | Cn1cc(-c2ccc3c(c2)CCN3C(=O)Cc2cc(F)cc(C(F)(F)F)c2)c2c(N)ncnc21 [GSK2635225] | 47% | 49% | 49% | 69% | 36% | 0% | 15% | 26% | 0% | 0%
8 | Fc1cc(Cl)ccc1Nc1ccnc2cc(-c3ccc(CN4CCOCC4)o3)ccc12 [GW560109] | 7% | 42% | 41% | 35% | 35% | 21% | 3% | 21% | 86% | 18%
9 | N#Cc1cnc2cc(-c3cnc(CNCCN4CCOCC4)s3)ccc2c1Nc1ccc(Oc2ccccc2)cc1 [GW664114] | 2% | 55% | 42% | 46% | 48% | 1% | 8% | 0% | 71% | 0%
